Hit rate of the full screen: of about 2,400 compounds, about 95 (4%) were called active.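 The calls were made as follows: active = mean of duplicate membrane potential ratios lying over 3 SD above or below the buffer control mean, so actives fall on both sides; inactive = the rest.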 Not all results are given here.

For 69 compounds, membrane potential ratio readout (active if shifted either direction beyond buffer ±3SD; no single direction) results are on record in PubChem BioAssay AID493222 (Johns Hopkins Ion Channel Center, 2011).

The experiment can be described thus: membrane potential effects in parental HEK293, counter-screen for CHT inhibitor project, cell-based, membrane potential dye (AID 493222).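 Also: parental cells lack the transporter so any hit is non-specific.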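 As to membrane potential ratio readout (active if shifted either direction beyond buffer ±3SD; no single direction): ratio is peak minus trough fluorescence over baseline after EC90 choline challenge.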 The note with it: choline response, at 10 µM; active = decrease or increase beyond buffer ±3SD. On the technique in general: A counterscreen serves to expose hits that act by an unwanted route or on another target.
On to `C=CCn1c(SCc2ccc(C(=O)NCCO)cc2)nc2ccccc2c1=O`, for which the membrane potential ratio readout (active if shifted either direction beyond buffer ±3SD; no single direction) result was “inactive”.

In the case of `CC(C(=O)NC1CCS(=O)(=O)C1)N1C(=O)/C(=C/c2ccc(Cl)cc2)SC1=S` (centres undefined), the membrane potential ratio readout (active if shifted either direction beyond buffer ±3SD; no single direction) result was “inactive”.

On to `CCS(=O)(=O)C1=NSC2=NC(=O)/C(=C\c3ccc(OS(=O)(=O)c4ccccc4)cc3)C(=N)N21`, for which the membrane potential ratio readout (active if shifted either direction beyond buffer ±3SD; no single direction) entry was “inactive”.

With `COc1cccc(-c2nn(-c3ccccc3)cc2/C=C(\C#N)C(=O)NCCCn2ccnc2)c1`, the membrane potential ratio readout (active if shifted either direction beyond buffer ±3SD; no single direction) entry was “inactive”.

Regarding `CC(C)n1c(=S)[nH]c2cc(C(F)(F)F)ccc21`, the membrane potential ratio readout (active if shifted either direction beyond buffer ±3SD; no single direction) entry is “inactive”.

`CCCn1c2ccccc2c2cnn(CC(=O)NCCCN3CCCCC3CC)c(=O)c21` (centres undefined): the membrane potential ratio readout (active if shifted either direction beyond buffer ±3SD; no single direction) entry was “inactive”.

Take `CN(CCC#N)c1ncnc2scc(-c3ccccc3)c12`: the membrane potential ratio readout (active if shifted either direction beyond buffer ±3SD; no single direction) result was “inactive”.

Regarding `CC(=O)OCCOCn1cnn2c(=O)c(Br)c(C)nc12`, the membrane potential ratio readout (active if shifted either direction beyond buffer ±3SD; no single direction) result is “inactive”.

Take `C/C(=N\N=C(N)N)c1ccc(Cl)cc1`: the membrane potential ratio readout (active if shifted either direction beyond buffer ±3SD; no single direction) entry was “inactive”.

For the compound `O=C(O)c1ccc(N/N=C/c2cn(-c3ccccc3)nc2-c2cccs2)cc1`, the membrane potential ratio readout (active if shifted either direction beyond buffer ±3SD; no single direction) entry is “inactive”.

On to `Cc1ccc2nc(Nc3ccccc3)cc(C)c2c1`, for which the membrane potential ratio readout (active if shifted either direction beyond buffer ±3SD; no single direction) result was “inactive”.

For `CCN(CC)Cc1c(C(=O)N/N=C/c2cccc(OCc3ccc(F)cc3)c2)nnn1-c1nonc1N`, the membrane potential ratio readout (active if shifted either direction beyond buffer ±3SD; no single direction) result was “inactive”.

Regarding `COc1nc(OC)nc(N(C)CCO)n1`, the membrane potential ratio readout (active if shifted either direction beyond buffer ±3SD; no single direction) entry is “inactive”.

In the case of `Cc1cccc(N(C)C(=O)CN2C(=O)COc3ccc(S(=O)(=O)N4CCCCCC4)cc32)c1`, the membrane potential ratio readout (active if shifted either direction beyond buffer ±3SD; no single direction) is -12.1 (active).

As for `CN(C)c1ccc(Nc2c3c4c(cccc4n(C)c2=O)C(=O)c2ccccc2-3)cc1`, the membrane potential ratio readout (active if shifted either direction beyond buffer ±3SD; no single direction) result is “inactive”.

Take `CNCC(O)c1ccc(O)c(O)c1` (centres undefined): the membrane potential ratio readout (active if shifted either direction beyond buffer ±3SD; no single direction) result is “inactive”.

As for `CCC(Oc1ccccc1C)C(=O)Nc1ccc(S(=O)(=O)Nc2cc(C)on2)cc1` (centres undefined), the membrane potential ratio readout (active if shifted either direction beyond buffer ±3SD; no single direction) result is “inactive”.

Take `CC(=O)c1ccc(Oc2cc(C)nc(-n3nc(C)cc3C)n2)cc1`: the membrane potential ratio readout (active if shifted either direction beyond buffer ±3SD; no single direction) entry was “inactive”.

Consider `Cc1ccc(S(=O)(=O)/N=C(/NC(=S)Nc2c(C)n(C)n(-c3ccccc3)c2=O)c2ccccc2)cc1`, for which the membrane potential ratio readout (active if shifted either direction beyond buffer ±3SD; no single direction) entry was “inactive”.

On to `O=C(OCC(=O)c1c[nH]c2ccccc12)c1cccc(O)c1`, for which the membrane potential ratio readout (active if shifted either direction beyond buffer ±3SD; no single direction) entry was “inactive”.

Take `O=C(Nc1nonc1-c1ccc(Cl)cc1)c1ccco1`: the membrane potential ratio readout (active if shifted either direction beyond buffer ±3SD; no single direction) result is “inactive”.

On to `COC(=O)CN1C(C)=Nc2ccc(Br)cc2C1c1ccccc1` (centres undefined), for which the membrane potential ratio readout (active if shifted either direction beyond buffer ±3SD; no single direction) entry was “inactive”.

Take `O=C(Nc1ccn(Cc2ccccc2)n1)c1n[nH]c([N+](=O)[O-])c1Cl`: the membrane potential ratio readout (active if shifted either direction beyond buffer ±3SD; no single direction) result is “inactive”.

In the case of `CCOC(=O)C1(CCOC)CCN(Cc2ccc(C(=O)OC)cc2)CC1`, the membrane potential ratio readout (active if shifted either direction beyond buffer ±3SD; no single direction) result was “inactive”.

Consider `COc1ccc(-n2nnnc2CNC(=O)c2ccc3ccccc3c2)cc1`, for which the membrane potential ratio readout (active if shifted either direction beyond buffer ±3SD; no single direction) entry was “inactive”.

Take `O=C(C1CCN(S(=O)(=O)c2ccc(Br)s2)CC1)N1CCN(c2ccccc2)CC1`: the membrane potential ratio readout (active if shifted either direction beyond buffer ±3SD; no single direction) entry is “inactive”.

`COc1ccc(C(CNC(=O)c2cccc(NS(=O)(=O)c3ccc(C)c(F)c3)c2)N2CCCC2)cc1` (centres undefined): the membrane potential ratio readout (active if shifted either direction beyond buffer ±3SD; no single direction) entry is “inactive”.

Turning to `CCc1ccc2c(c1)C1(NN=C(c3ccccc3)S1)C(=O)N2` (centres undefined), the membrane potential ratio readout (active if shifted either direction beyond buffer ±3SD; no single direction) entry was “inactive”.

In the case of `CCN(CC)CCC(c1ccc2c(c1)OCO2)c1c(OC)cc(OC)c2c(-c3ccccc3)cc(=O)oc12` (centres undefined), the membrane potential ratio readout (active if shifted either direction beyond buffer ±3SD; no single direction) entry is “inactive”.

As for `Cc1cccc(-c2nc3ccc(C(=O)NCCN4CCN(C)CC4)cc3nc2-c2cccc(C)c2)c1`, the membrane potential ratio readout (active if shifted either direction beyond buffer ±3SD; no single direction) entry is “inactive”.

On to `O=[N+]([O-])c1ccccc1Nc1ccc(O)cc1`, for which the membrane potential ratio readout (active if shifted either direction beyond buffer ±3SD; no single direction) is 2.4 (active).

Regarding `Cc1oc2cc([N+](=O)[O-])c(O)c([N+](=O)[O-])c2c1C(=O)c1ccc(Br)cc1`, the membrane potential ratio readout (active if shifted either direction beyond buffer ±3SD; no single direction) was 2.79 (active).

On to `O=S(=O)(Cc1cc(Cl)nc(-c2cccnc2)n1)c1ccccc1`, for which the membrane potential ratio readout (active if shifted either direction beyond buffer ±3SD; no single direction) entry was “inactive”.

As to `CCNC(=O)CC1C(=O)N(c2ccc(F)cc2)C(=O)N1CCc1sccc1C` (centres undefined), the membrane potential ratio readout (active if shifted either direction beyond buffer ±3SD; no single direction) entry was “inactive”.

Consider `CCC(=O)Nc1nnc(S(=O)(=O)N(CC(C)C)c2ccccc2)s1`, for which the membrane potential ratio readout (active if shifted either direction beyond buffer ±3SD; no single direction) result was “inactive”.

`O=C(Nc1ccc(F)c(Cl)c1)C1CCN(S(=O)(=O)c2cccnc2)CC1`: the membrane potential ratio readout (active if shifted either direction beyond buffer ±3SD; no single direction) result was “inactive”.

As to `O=C(O)CC1=C(Nc2ccccc2)C(=O)N(c2ccccc2)C1c1ccc(Cl)cc1` (centres undefined), the membrane potential ratio readout (active if shifted either direction beyond buffer ±3SD; no single direction) entry is “inactive”.

For the compound `COc1ccc(NC(=O)c2sc(N)nc2-c2ccccc2)cc1`, the membrane potential ratio readout (active if shifted either direction beyond buffer ±3SD; no single direction) result was “inactive”.

In the case of `CC(C)(C)NC(=O)NC(=O)CN1CCC(Cc2ccccc2)CC1`, the membrane potential ratio readout (active if shifted either direction beyond buffer ±3SD; no single direction) entry was “inactive”.

With `CCC(C(=O)N1CCOCC1)n1c(C(=O)OC)cc2occc21` (centres undefined), the membrane potential ratio readout (active if shifted either direction beyond buffer ±3SD; no single direction) result was “inactive”.

Turning to `Cc1nn(CC(=O)NCC2CCCO2)c(=O)c2cc3ccccc3n12` (centres undefined), the membrane potential ratio readout (active if shifted either direction beyond buffer ±3SD; no single direction) entry is “inactive”.

As for `CCc1nc(C)cn1S(=O)(=O)c1cc([N+](=O)[O-])ccc1Cl`, the membrane potential ratio readout (active if shifted either direction beyond buffer ±3SD; no single direction) is 2.6 (active).

Turning to `COc1cc2ccccc2cc1C(=O)Nc1ccc(S(=O)(=O)Nc2cc(C)on2)cc1`, the membrane potential ratio readout (active if shifted either direction beyond buffer ±3SD; no single direction) entry is “inactive”.

As for `O=C(CCCN1C(=O)CSc2ncccc21)N1CCN(c2cccc(C(F)(F)F)c2)CC1`, the membrane potential ratio readout (active if shifted either direction beyond buffer ±3SD; no single direction) result was “inactive”.

Regarding `O=C(c1c(F)cccc1Cl)N1CCN(S(=O)(=O)c2ccc3c(c2)OCCCO3)CC1`, the membrane potential ratio readout (active if shifted either direction beyond buffer ±3SD; no single direction) entry was “inactive”.

Turning to `CN(Cc1ccccc1)CC(O)COc1ccc(CNCc2cc3ccccc3s2)cc1` (centres undefined), the membrane potential ratio readout (active if shifted either direction beyond buffer ±3SD; no single direction) entry was “inactive”.

With `CC1CN(S(=O)(=O)c2ccc(C(=O)NN3CCN(C)CC3)cc2)CC(C)O1` (centres undefined), the membrane potential ratio readout (active if shifted either direction beyond buffer ±3SD; no single direction) result is “inactive”.

With `OC1CN=C2Sc3ccccc3N2C1` (centres undefined), the membrane potential ratio readout (active if shifted either direction beyond buffer ±3SD; no single direction) result is “inactive”.

Regarding `CC1CCN(CCCNC(=O)CN2C(=O)CSc3ccc(S(=O)(=O)N4CCCCC4)cc32)CC1`, the membrane potential ratio readout (active if shifted either direction beyond buffer ±3SD; no single direction) result was “inactive”.

Turning to `CC1(C)SC2C(NC(=O)COc3ccccc3)C(=O)N2C1C(=O)O` (centres undefined), the membrane potential ratio readout (active if shifted either direction beyond buffer ±3SD; no single direction) entry is “inactive”.

`COc1ccc(C(=O)NNC(=S)NC(=O)c2ccccc2)cc1`: the membrane potential ratio readout (active if shifted either direction beyond buffer ±3SD; no single direction) result was “inactive”.

`CCc1cc2c(N3CCN(c4nnc(CC)s4)CC3)ncnc2s1`: the membrane potential ratio readout (active if shifted either direction beyond buffer ±3SD; no single direction) result is “inactive”.

For `Cc1cccc(C)c1NC(=O)c1ccc(CN2CCc3ccccc3C2)cc1`, the membrane potential ratio readout (active if shifted either direction beyond buffer ±3SD; no single direction) entry was “inactive”.

In the case of `Cc1cc(OC(C)C(=O)Nc2ccc(S(=O)(=O)Nc3onc(C)c3C)cc2)cc(C)c1Cl` (centres undefined), the membrane potential ratio readout (active if shifted either direction beyond buffer ±3SD; no single direction) result is “inactive”.

In the case of `Cn1c2ccccc2c(=O)c2c(O)cccc21`, the membrane potential ratio readout (active if shifted either direction beyond buffer ±3SD; no single direction) entry was “inactive”.

Take `Nc1cc(N2CCCCCC2)c2nonc2c1[N+](=O)[O-]`: the membrane potential ratio readout (active if shifted either direction beyond buffer ±3SD; no single direction) entry was “inactive”.

For the compound `CCC(C)c1ccc(NC(=S)NCc2ccccn2)cc1` (centres undefined), the membrane potential ratio readout (active if shifted either direction beyond buffer ±3SD; no single direction) result is “inactive”.

On to `Cc1ccc(NNC(=O)c2cccs2)cc1Cl`, for which the membrane potential ratio readout (active if shifted either direction beyond buffer ±3SD; no single direction) result is “inactive”.

For `Cc1ccc(C(=O)N/C(=C/C=C/c2ccccc2)C(=O)NCc2ccco2)cc1`, the membrane potential ratio readout (active if shifted either direction beyond buffer ±3SD; no single direction) entry was “inactive”.

`O=C(Nc1ccccc1C(=O)NCCCn1ccnc1)c1ccc(Cl)cc1Cl`: the membrane potential ratio readout (active if shifted either direction beyond buffer ±3SD; no single direction) entry was “inactive”.

As for `Cc1oc2c(F)c(F)c(F)c(F)c2c1S(=O)(=O)Nc1cccc(C(F)(F)F)c1`, the membrane potential ratio readout (active if shifted either direction beyond buffer ±3SD; no single direction) entry is “inactive”.

For the compound `CC1CCCC(NC(=O)c2cccc(N3CCCC3=O)c2)C1C` (centres undefined), the membrane potential ratio readout (active if shifted either direction beyond buffer ±3SD; no single direction) entry was “inactive”.

With `CCCCn1c(SCC(=O)NCC2CCCO2)nc2ccc(N3CCOCC3)cc2c1=O` (centres undefined), the membrane potential ratio readout (active if shifted either direction beyond buffer ±3SD; no single direction) entry was “inactive”.

Take `CC(NC(=O)c1ccc(N2CCNCC2)c([N+](=O)[O-])c1)C12CC3CC(CC(C3)C1)C2` (centres undefined): the membrane potential ratio readout (active if shifted either direction beyond buffer ±3SD; no single direction) entry is “inactive”.

`O=C1c2cccc3cccc(c23)C(=O)N1CCCCCc1n[nH]c(=S)o1`: the membrane potential ratio readout (active if shifted either direction beyond buffer ±3SD; no single direction) result was “inactive”.

For the compound `COCCNc1nc(-n2nc(C)cc2C)nc2sc3c(c12)CCCC3`, the membrane potential ratio readout (active if shifted either direction beyond buffer ±3SD; no single direction) result is “inactive”.

Regarding `Cc1c(C(=O)OC(C)C)sc(NC(=O)c2cccnc2)c1C#N`, the membrane potential ratio readout (active if shifted either direction beyond buffer ±3SD; no single direction) result is “inactive”.

Regarding `COc1ccc(N2C(=O)CNC2=S)cc1`, the membrane potential ratio readout (active if shifted either direction beyond buffer ±3SD; no single direction) result was “inactive”.

As for `COc1ccc(C(=O)NC(Cc2ccc(OC(=O)c3ccc(OC)cc3)cc2)C(=O)O)cc1` (centres undefined), the membrane potential ratio readout (active if shifted either direction beyond buffer ±3SD; no single direction) entry was “inactive”.
